Among the data in the supplement of paper PMC12067926 are relative growth values, retold here.

Values without a mark were called inactive.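 Rule for the calls: active = growth AUC significantly below the DMSO wells by Dunnett test; inactive = the rest.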

The subject of the assay is Carnobacterium 1 (Carnobacterium gallinarum). In words: relative growth (AUC of 72 h growth curve relative to DMSO control, dAUC) (ratio); higher = more growth (less inhibition), active = hit call of the paper. Conditions: 20 µM. The procedure: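 Environmental bacterial isolates (Iceland stream sediment and Silwood Park soil) and whole stream-sediment communities were grown in LB from a 1:100 dilution with each pesticide at 20 µM (1% DMSO). A600 was read hourly for 72 h and the area under a spline-fitted growth curve (AUC) was computed. dAUC is the mean AUC of 3 biological replicates divided by the mean AUC of the DMSO controls. Significance was tested by Dunnett's test against the DMSO control.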
For `COCC(=O)N(c1c(C)cccc1C)C(C)C(=O)OC` (stereo not given), the relative growth is 1.13. For `CC1(C)CON(Cc2ccccc2Cl)C1=O`, the relative growth was 0.914. As for `COCC(=O)N(c1c(C)cccc1C)[C@H](C)C(=O)OC`, the relative growth was 1.12.

As to `CNC(=O)c1cc(C#N)cc(C)c1NC(=O)c1cc(Br)nn1-c1ncccc1Cl`, the relative growth is 0.896. On to `COP(=O)(NC(C)=O)SC` (stereo not given), for which the relative growth is 1.08.

In the case of `CC(C)OC(=O)Nc1cccc(Cl)c1`, the relative growth is 1.5. Consider `O=C(Nc1ccc(F)cc1F)c1cccnc1Oc1cccc(C(F)(F)F)c1`, for which the relative growth is 1.1.

As for `CCCC1COC(Cn2cncn2)(c2ccc(Cl)cc2Cl)O1` (stereo not given), the relative growth is 0.835.

As for `CON(C)C(=O)Nc1ccc(Cl)c(Cl)c1`, the relative growth was 1.02. For `CNC(=O)CSP(=S)(OC)OC` the value was 0.894; for `CC[C@H]1CCC[C@H](O[C@H]2CC[C@H](N(C)C)[C@@H](C)O2)[C@@H](C)C(=O)C2=C[C@@H]3[C@@H](C=C(C)[C@@H]4C[C@@H](O[C@@H]5O[C@@H](C)[C@H](OC)[C@@H](OC)[C@H]5OC)C[C@@H]34)[C@@H]2CC(=O)O1.CC[C@H]1CCC[C@H](O[C@H]2CC[C@H](N(C)C)[C@@H](C)O2)[C@@H](C)C(=O)C2=C[C@H]3[C@@H]4C[C@H](O[C@@H]5O[C@@H](C)[C@H](OC)[C@@H](OC)[C@H]5OC)C[C@H]4C=C[C@H]3C2CC(=O)O1`, 0.952; for `CCCCCCCCCCCCNC(=N)N`, 0.0114 (active).

On to `CCOC(=O)CC(SP(=S)(OC)OC)C(=O)OCC` (stereo not given), for which the relative growth was 1.09.

Turning to `CS(=O)(=O)NC(=O)c1cc(Oc2ccc(C(F)(F)F)cc2Cl)ccc1[N+](=O)[O-]`, the relative growth is 0.908. `C[N+]1(C)CCCCC1`: the relative growth is 1.2.

As for `O=[N+]([O-])c1cc(C(F)(F)F)c(Cl)c([N+](=O)[O-])c1Nc1ncc(C(F)(F)F)cc1Cl`, the relative growth is 0.00939 (active). Turning to `CCNC(=O)NC(=O)/C(C#N)=N/OC`, the relative growth was 0.965.

As to `C/C(=N\C#N)N(C)Cc1ccc(Cl)nc1`, the relative growth was 1.32. For `CC(Oc1ccc(Oc2nc3ccc(Cl)cc3o2)cc1)C(=O)O` (stereo not given) the value was 1.36; for `Nc1c(Cl)c(F)nc(OCC(=O)O)c1Cl`, 1.23.

For `Cc1cc(C)nc(Nc2ccccc2)n1`, the relative growth is 1.1. With `O=C(NCCc1ncc(C(F)(F)F)cc1Cl)c1ccccc1C(F)(F)F`, the relative growth is 0.905. In the case of `N#CC(CCc1ccc(Cl)cc1)(Cn1cncn1)c1ccccc1` (stereo not given), the relative growth was 0.805. In the case of `CO/C=C(/C(=O)OC)c1ccccc1Oc1cc(Oc2ccccc2C#N)ncn1`, the relative growth was 1.27.

In the case of `O=C(NC(=O)c1c(F)cccc1F)Nc1ccc(OC(F)(F)C(F)OC(F)(F)F)c(Cl)c1` (stereo not given), the relative growth was 0.745.

Regarding `CCCN(CCC)C(=O)SCc1ccccc1`, the relative growth was 1.04.

For the molecule `O=C(O)c1nc(Cl)ccc1Cl`, the relative growth is 0.925. As to `CNC(=O)ON=C(C)SC`, the relative growth is 1.18. As to `CC[C@H](C)C1O[C@]2(C=C[C@@H]1C)C[C@@H]1C[C@@H](C/C=C(\C)[C@@H](O[C@H]3C[C@H](OC)[C@@H](O[C@H]4C[C@H](OC)[C@H](NC)[C@H](C)O4)[C@H](C)O3)[C@@H](C)/C=C/C=C3\CO[C@@H]4[C@H](O)C(C)=C[C@@H](C(=O)O1)[C@]34O)O2` (stereo not given in full), the relative growth was 0.609. As to `CSc1nnc(C(C)(C)C)c(=O)n1N`, the relative growth is 1.38. As for `C#CCOc1ccc(CCNC(=O)C(OCC#C)c2ccc(Cl)cc2)cc1OC` (stereo not given), the relative growth is 1.18. As for `COc1cc(C)c(C(=O)c2c(OC)ccc(Br)c2C)c(OC)c1OC`, the relative growth is 1.4.

Turning to `CN/C(=N\[N+](=O)[O-])NCc1cnc(Cl)s1`, the relative growth is 0.918. As for `CC1(C)C(C(=O)OC(C#N)c2cccc(Oc3ccccc3)c2)C1(C)C` (stereo not given), the relative growth is 1.18.

As to `CCc1cccc(C)c1N(C(=O)CCl)[C@@H](C)COC`, the relative growth is 1.04.

For `Cc1cccc2sc3nncn3c12`, the relative growth was 0.911. The result for `CNC(=O)c1cc(Cl)cc(C)c1NC(=O)c1cc(Br)nn1-c1ncccc1Cl` reads 1.24; that for `N#CCNC(=O)c1cnccc1C(F)(F)F`, 1.06; that for `CC1(C)[C@H](/C=C(\Cl)C(F)(F)F)[C@@H]1C(=O)OC(C#N)c1cccc(Oc2ccccc2)c1` (stereo not given in full), 1.38. In the case of `Fc1ccc(Oc2ccnc3cc(Cl)cc(Cl)c23)cc1`, the relative growth was 1.13.
